Measured values taken from PubChem BioAssay AID1511 (Johns Hopkins Ion Channel Center, 2009).
The whole screen tested about 310,000 compounds, of which about 1,600 (0.52%) were called active. The sample holds actives, similar compounds and a random draw of the others, so the mix is not that of the screen. A number with no mark means an inactive call.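 The calls were made as follows: active = activation above the mean of controls blocked by dofetilide plus 5 SD; inactive = the rest.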

Biological target: Voltage-gated inwardly rectifying potassium channel KCNH2 (Homo sapiens) (UniProt Q12809)
Experiment: compounds relieving dofetilide block of hERG – cell-based, CHO-hERG, FluxOR thallium flux, dofetilide IC70, primary screen (AID 1511);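 also: thallium influx through hERG after potassium depolarization seen as dye fluorescence rise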
Conditions: dofetilide IC70 present, at 10 µM, hits give high values

Chain of Voltage-gated inwardly rectifying potassium channel KCNH2 (Homo sapiens) (Q12809 whole entry, looked up): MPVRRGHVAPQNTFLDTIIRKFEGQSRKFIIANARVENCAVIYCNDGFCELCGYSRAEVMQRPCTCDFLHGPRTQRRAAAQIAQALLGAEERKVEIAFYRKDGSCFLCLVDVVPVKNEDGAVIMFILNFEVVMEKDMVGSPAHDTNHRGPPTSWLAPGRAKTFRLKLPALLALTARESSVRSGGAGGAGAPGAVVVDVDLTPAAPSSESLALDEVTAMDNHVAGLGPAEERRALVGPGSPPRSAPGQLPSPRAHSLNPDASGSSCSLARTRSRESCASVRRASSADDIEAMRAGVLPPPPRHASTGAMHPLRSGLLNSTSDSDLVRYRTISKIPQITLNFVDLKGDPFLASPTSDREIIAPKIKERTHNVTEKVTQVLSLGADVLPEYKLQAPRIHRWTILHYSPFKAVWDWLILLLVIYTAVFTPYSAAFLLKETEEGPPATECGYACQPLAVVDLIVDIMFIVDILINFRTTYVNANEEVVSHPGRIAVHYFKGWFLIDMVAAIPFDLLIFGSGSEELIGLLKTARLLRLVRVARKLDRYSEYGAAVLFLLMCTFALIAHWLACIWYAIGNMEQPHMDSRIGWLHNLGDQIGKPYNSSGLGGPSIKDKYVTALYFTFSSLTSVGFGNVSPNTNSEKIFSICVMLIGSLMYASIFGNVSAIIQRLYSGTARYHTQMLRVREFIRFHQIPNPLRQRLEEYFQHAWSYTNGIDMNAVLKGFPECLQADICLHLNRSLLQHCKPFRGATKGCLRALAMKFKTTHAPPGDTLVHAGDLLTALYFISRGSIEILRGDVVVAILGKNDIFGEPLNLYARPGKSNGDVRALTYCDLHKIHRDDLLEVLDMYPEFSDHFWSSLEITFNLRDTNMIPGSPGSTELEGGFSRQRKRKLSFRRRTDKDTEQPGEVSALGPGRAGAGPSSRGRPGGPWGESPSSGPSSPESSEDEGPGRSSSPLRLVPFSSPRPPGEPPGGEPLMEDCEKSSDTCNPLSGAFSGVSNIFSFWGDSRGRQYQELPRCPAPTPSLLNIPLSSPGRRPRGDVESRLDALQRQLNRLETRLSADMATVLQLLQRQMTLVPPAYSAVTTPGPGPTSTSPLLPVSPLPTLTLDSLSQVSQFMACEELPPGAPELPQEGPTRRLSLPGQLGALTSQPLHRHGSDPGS

Compared with `O=C(Nc1ccc(OCC(=O)N2CCOCC2)cc1)c1cc(F)c(F)cc1Cl`, `CN(c1ccccc1)S(=O)(=O)c1ccc(Cl)c(C(=O)OCC(=O)N2CCOCC2)c1` is higher in activation (rescue from dofetilide block), less the hit threshold: -9.32% for the first, 4.51% for the second.

Going from `CC(=O)Cc1nsc(NC(=O)c2ccc(Cl)cc2Cl)n1` to `Cc1ccc(NC(=O)CSc2nnc(CNC(=O)c3ccccc3F)o2)cc1Cl`, the activation (rescue from dofetilide block), less the hit threshold rises from -13.1% to -8.43%.

Going from `COCCCNC(=O)/C(C#N)=C/c1c(N2CCCCCC2)nc2ccccn2c1=O` to `O=C(COC(=O)c1cc(S(=O)(=O)N2CCCCC2)ccc1Cl)NCc1ccco1`, the activation (rescue from dofetilide block), less the hit threshold falls from -4.19% to -13.9%.

Compared with `Cc1c(C)c2c(OCC(=O)N[C@@H](C(=O)O)c3ccccc3)cc3c(c2oc1=O)CCC(C)(C)O3`, `CCOC(=O)c1c(C)oc2cc(Sc3ccccc3)c(O)c(O)c12` is lower in activation (rescue from dofetilide block), less the hit threshold: -2.69% for the first, -5.84% for the second.

Going from `COc1cc(Br)cc(/C=N/c2ncn[nH]2)c1O` to `CCOc1cc(/C=N/Nc2cc(C)nc3ccc(C)cc23)ccc1O`, the activation (rescue from dofetilide block), less the hit threshold falls from -7.59% to -14.3%.

First: CC(C)CCNC(=O)C1CCC(CNc2c(N3CCC(C)CC3)c(=O)c2=O)CC1 (stereo unspecified)
Second: CCOC(=O)C1CCN(c2c(Nc3cc(C)cc(C)c3)c(=O)c2=O)CC1
The activation (rescue from dofetilide block), less the hit threshold of the first is higher: -6.27% for the first, -11.1% for the second.

Compared with `Cc1cc(C)cc(NC(=O)NC2CCCCCCC2)c1`, `O=C(NC1CCCC1)C(c1c(F)cccc1Cl)N(C(=O)c1csnn1)C1CC1` (stereo unspecified) is higher in activation (rescue from dofetilide block), less the hit threshold: -9% for the first, -2.39% for the second.

Going from `CCOC(=O)CSC1=N/C(=C/c2ccc(-n3cncn3)cc2)C(=O)N1C(C)=O` to `CCCN(C(=O)CSc1nnnn1C)c1c(N)n(Cc2ccccc2)c(=O)[nH]c1=O`, the activation (rescue from dofetilide block), less the hit threshold rises from -12% to -7.93%.

First: Cc1cc(C)c2c(=O)[nH]c(SCC(=O)Nc3ccc(Br)cc3)nc2n1
Second: Cc1cc(C)c(NC(=O)CSc2nc3ccncc3[nH]2)c(C)c1
The activation (rescue from dofetilide block), less the hit threshold of the first is lower: -11.1% for the first, -2.72% for the second.

First: Cc1ccc(NC(=O)CCC(=O)c2ccc(Br)cc2)cc1
Second: Cc1ccc(NC(=O)Nc2cccnc2)cc1
The activation (rescue from dofetilide block), less the hit threshold of the first is higher: 1.34% for the first, -1.84% for the second.

Compared with `O=Cc1c(NCCc2cccc(F)c2)c2ccccc2[nH]c1=O`, `CCCCNC(=O)c1ccc(-n2c(=S)[nH]c3ccccc3c2=O)cc1` is lower in activation (rescue from dofetilide block), less the hit threshold: -6.93% for the first, -10.5% for the second.

Going from `CCOc1ccc(C(C)=O)cc1COC(=O)CNC(=O)c1cccs1` to `CC(C)C(=O)Nc1ccc(C(=O)NNC(=O)c2cccs2)cc1`, the activation (rescue from dofetilide block), less the hit threshold rises from -15.3% to -4.59%.

First: CCCc1nc2sc3c(c2c(=O)n1NC(=O)CCCl)CCCC3
Second: CN(C)CCCn1c(=O)n(Cc2ccccc2)c(=O)c2c3c(sc21)CCCCC3
The activation (rescue from dofetilide block), less the hit threshold of the first is higher: -1.21% for the first, -10.2% for the second.

First: O=C(/C=C/c1cccs1)NCc1cccnc1
Second: CCc1ccc(NC(=O)COC(=O)c2cccs2)cc1
The activation (rescue from dofetilide block), less the hit threshold of the first is lower: -8.68% for the first, -2.35% for the second.

Going from `O=[N+]([O-])c1ccc(N2CCN(c3ccc(F)cc3)CC2)cn1` to `COc1ccccc1N1CCN(c2ccc([N+](=O)[O-])nc2)CC1`, the activation (rescue from dofetilide block), less the hit threshold falls from -4.38% to -22%.

First: O=S(=O)(Nc1ccc2nc(-c3ccco3)[nH]c2c1)c1ccccc1
Second: Cc1ccc(S(=O)(=O)N(CC(=O)NCc2ccco2)c2ccccc2C)cc1
The activation (rescue from dofetilide block), less the hit threshold of the first is lower: -13.3% for the first, -7.72% for the second.

First: CCCCn1c(=S)[nH]c2ncccc2c1=O
Second: COC(=O)c1cccc(-n2[nH]nnc2=S)c1
The activation (rescue from dofetilide block), less the hit threshold of the first is higher: -2.34% for the first, -7.53% for the second.

Compared with `Cn1cc(S(=O)(=O)N2CCN(c3ccc(F)cc3)CC2)c(=O)n(C)c1=O`, `CC1CCCCC1NC(=O)c1cn(C)c2ccc(S(=O)(=O)N3CCOCC3)cc2c1=O` (stereo unspecified) is lower in activation (rescue from dofetilide block), less the hit threshold: -3.11% for the first, -5.24% for the second.

First: CCOc1ccc(N=C2NC(=O)S/C2=C\c2ccc(O)cc2)cc1
Second: COc1ccc(/C=C2\SC(=N)N(c3ccc(F)cc3)C2=O)cc1
The activation (rescue from dofetilide block), less the hit threshold of the first is lower: -4.52% for the first, -2.33% for the second.

Going from `COc1ccc(CCNC(=O)NS(=O)(=O)c2ccc(C)cc2)cc1OC` to `COc1ccc(S(=O)(=O)N2CCOC2CNC(=O)C(=O)NCc2ccncc2)cc1OC` (stereo unspecified), the activation (rescue from dofetilide block), less the hit threshold falls from 0.48% to -6.76%.

Compared with `C=CCN1C(=O)C(Cc2cccc(Cl)c2)S/C1=N/N=C/c1ccco1` (stereo unspecified), `O=C(COC(=O)c1ccco1)NCc1ccc(Cl)cc1` is higher in activation (rescue from dofetilide block), less the hit threshold: -5.7% for the first, -0.71% for the second.

Compared with `CCOc1ccc(N=C2SC(C(=O)O)CC(=O)N2C)cc1` (stereo unspecified), `CCN(CC)c1ccc(C(=O)c2cnc(/N=C/N(C)C)s2)cc1` is lower in activation (rescue from dofetilide block), less the hit threshold: -10.3% for the first, -22% for the second.

First: FC(F)(F)c1ccnc(Oc2ccc(C3=NCCS3)cc2)c1
Second: Cc1nn(CC2CC2)c(=O)n1N(C)c1ncc(C(F)(F)F)cc1Cl
The activation (rescue from dofetilide block), less the hit threshold of the first is higher: -5.42% for the first, -8.88% for the second.

Compared with `O=C(Nc1ccc(-c2cscn2)cc1)C1CCCN(Cc2ccc(CO)o2)C1` (stereo unspecified), `COc1ccc(COC(=O)N/N=C(\C)CC(=O)Nc2ccc(Cl)cc2)cc1` is lower in activation (rescue from dofetilide block), less the hit threshold: -2.17% for the first, -11.8% for the second.

Compared with `N#Cc1cccc(CN2CCC(=O)N(CCO)CC2)c1`, `O=C1CCN(CCc2ccccc2)CCN1CCOc1ccccc1` is lower in activation (rescue from dofetilide block), less the hit threshold: 1.97% for the first, -5.23% for the second.

First: Cc1n[nH]c(=O)c2c(NC(=O)COC(=O)c3ncc(Cl)c(Cl)c3Cl)oc(C)c12
Second: Cc1cc(OC(=O)c2c(Cl)cccc2Cl)nc(C)n1
The activation (rescue from dofetilide block), less the hit threshold of the first is higher: -12.6% for the first, -14.7% for the second.

Compared with `Cc1cc(OCCN2CCCC2)cc(C(C)C)c1`, `Cc1c(CN2CCC(CO)(CCOc3ccccc3)CC2)[nH]c2ccc(Cl)cc12` is lower in activation (rescue from dofetilide block), less the hit threshold: -6.59% for the first, -21.9% for the second.

First: COc1ccc(OC)c(C2C3=C(N=c4s/c(=C\c5cccc(O)c5)c(=O)n42)c2ccccc2CC3)c1 (stereo unspecified)
Second: Cc1cccc(-c2nc3ccccc3c(=O)n2NC(=O)Cc2ccc(Cl)cc2)c1
The activation (rescue from dofetilide block), less the hit threshold of the first is higher: -0.7% for the first, -2.81% for the second.

Compared with `O=C1CC(c2cccc(F)c2)C2=C(CCCC2=O)N1` (stereo unspecified), `O=C1CCCc2c1nc(-c1cccc(Cl)c1)n2O` is lower in activation (rescue from dofetilide block), less the hit threshold: -5.36% for the first, -10.5% for the second.

Going from `CCOC(=O)Cc1cc(=O)[nH]c(=O)[nH]1` to `CCOC(=O)N1CCN(C(=O)CN(c2ccc(C)c(C)c2)S(=O)(=O)c2ccccc2)CC1`, the activation (rescue from dofetilide block), less the hit threshold falls from -4% to -9.17%.

Going from `Cc1cc(C(=O)NCCc2ccc(Cl)cc2)c(C)o1` to `Cc1ccc(NNC(=O)c2c(F)cccc2Cl)cc1Cl`, the activation (rescue from dofetilide block), less the hit threshold rises from -9.03% to -7.77%.

First: C/C(CC(=O)Nc1ccc(Cl)cc1)=N\NC(=O)C(=O)NCCO
Second: Cc1ccc(C(=O)NC(=S)Nc2ccccc2C)cc1
The activation (rescue from dofetilide block), less the hit threshold of the first is lower: -8.82% for the first, -5.4% for the second.

First: COC(=O)C(C)N=Cc1ccccc1 (stereo unspecified)
Second: Nc1nnnn1/N=C/c1cccc(Br)c1
The activation (rescue from dofetilide block), less the hit threshold of the first is lower: -14% for the first, -0.31% for the second.

Going from `COc1cc(-c2noc(C3CCCN(S(=O)(=O)c4cccc(Cl)c4)C3)n2)cc(OC)c1OC` (stereo unspecified) to `Cc1cccc(S(=O)(=O)N2CN(CC3CCCO3)c3nc4ccccc4nc32)c1` (stereo unspecified), the activation (rescue from dofetilide block), less the hit threshold rises from -11.3% to -10.3%.

Compared with `COC(=O)c1sc(NC(=O)c2csc3c2CCCC3)nc1C`, `COc1ccc(CCc2nnc(CCC(=O)NCc3cnn(-c4ccccc4C)c3)o2)cc1` is higher in activation (rescue from dofetilide block), less the hit threshold: -6.43% for the first, -3.52% for the second.

First: Cc1ccc2c(c1)nnc1nnc(SCC(=O)O)n12
Second: CCN1CCN(C(=O)c2ccc(CN(c3ccc(C)c(C)c3)S(C)(=O)=O)cc2)CC1
The activation (rescue from dofetilide block), less the hit threshold of the first is higher: 1.69% for the first, -6.12% for the second.

First: CCO[C@H]1OC(C(=O)O)=C[C@@H](C2CCCCC2)[C@@H]1CCCO
Second: O=C(OCC(=O)N1CCN(C(=O)c2ccco2)CC1)c1cccc(O)c1
The activation (rescue from dofetilide block), less the hit threshold of the first is lower: -4.25% for the first, -4% for the second.

Compared with `COc1cc(OC)cc(/C(N)=N/O)c1`, `COc1ccc(S(=O)(=O)NCC(c2ccco2)N2CCOCC2)cc1` (stereo unspecified) is higher in activation (rescue from dofetilide block), less the hit threshold: -15.6% for the first, -10.9% for the second.

In the case of `CC1CC(C)CN(C(=O)CSc2ccsc2[N+](=O)[O-])C1` (stereo unspecified), the activation (rescue from dofetilide block), less the hit threshold is reported as -2.19%.

With `CCN1CCc2nc(NC(=O)c3cc(F)c(F)cc3Cl)sc2C1` the activation (rescue from dofetilide block), less the hit threshold was 15.1% (active).
With `Oc1c(Cl)cc(Cl)cc1/C=N/c1ncn[nH]1` the activation (rescue from dofetilide block), less the hit threshold was 15.4% (active).
`Cc1ccn(C(CC(=O)c2ccc(Br)cc2)C(=O)O)n1` (stereo unspecified) was tested, and the activation (rescue from dofetilide block), less the hit threshold was 5% (active).
For `CCn1c(=S)[nH]c2sc3c(c2c1=O)CCCCC3`, the activation (rescue from dofetilide block), less the hit threshold was 37.3% (active).
For `COc1ccc(N2CCN(c3ccc([N+](=O)[O-])nc3)CC2)cc1`, the activation (rescue from dofetilide block), less the hit threshold was 7.73% (active).
For `CCc1ccc(NC(=O)C(=O)NNC(=O)c2cccs2)cc1`, the activation (rescue from dofetilide block), less the hit threshold was 46.7% (active).
With `CCCCn1c(=S)[nH]c2ccccc2c1=O` the activation (rescue from dofetilide block), less the hit threshold was 7.08% (active).
`COc1ccc(/C=C2/S/C(=N/N=C3\CC4CCC3(C)C4(C)C)NC2=O)cc1` (stereo unspecified) was tested, and the activation (rescue from dofetilide block), less the hit threshold was 19.7% (active).
In the case of `C=CCN1C(=O)C(Cc2ccc(OCC)cc2)SC1=Nc1ccc(C(=O)O)cc1` (stereo unspecified), the activation (rescue from dofetilide block), less the hit threshold is reported as 5.1% (active).
In the case of `O=C1CCN(CCCc2ccccc2)CCN1CCO`, the activation (rescue from dofetilide block), less the hit threshold is reported as 5.3% (active).
With `O=C(COC(=O)c1cnc(Cl)c(Cl)c1)NCc1ccco1` the activation (rescue from dofetilide block), less the hit threshold was 40.4% (active).
`O=C1CCCC2=C1C(c1ccccc1)n1c(s/c(=C/c3cccc(F)c3)c1=O)=N2` (stereo unspecified) was tested, and the activation (rescue from dofetilide block), less the hit threshold was 5.71% (active).
With `CCc1ccc(NC(=O)C(=O)N/N=C(\C)CC(=O)NCCOC)cc1` the activation (rescue from dofetilide block), less the hit threshold was 6.83% (active).
In the case of `COC(=O)c1sc(NC(=S)NC(=O)c2ccc(C)cc2)nc1C`, the activation (rescue from dofetilide block), less the hit threshold is reported as 7.72% (active).
With `CCOC(=O)N1CCN(C(=O)c2ccc(CN(c3ccc(C)c(C)c3)S(C)(=O)=O)cc2)CC1` the activation (rescue from dofetilide block), less the hit threshold was 4.64% (active).
With `CN(c1ccccc1)S(=O)(=O)c1cc(C(=O)OCC(=O)N2CCN(C(=O)c3ccco3)CC2)ccc1Cl` the activation (rescue from dofetilide block), less the hit threshold was 5.23% (active).
`Cc1cc(C)c(NC(=O)CS(=O)CC(=O)Nc2cccnc2)c(C)c1` (stereo unspecified) was tested, and the activation (rescue from dofetilide block), less the hit threshold was 7.98% (active).
`Cc1cc(C)c(S(=O)(=O)c2ccccc2)c(OC(=O)c2c(F)cccc2Cl)n1` was tested, and the activation (rescue from dofetilide block), less the hit threshold was 8.53% (active).
In the case of `O=c1c2cc(Br)ccc2nc(-c2cccc(Cl)c2)n1O`, the activation (rescue from dofetilide block), less the hit threshold is reported as 59% (active).
